Several values for one entry are separate records, joined by “and”; a condition that tells them apart may be missing. Equal values may be shown once. Inconclusive results are not listed. Entries that show only a call come without a potency. Activity calls are given as the source filed them. Unless noted, calls come from the whole dose curve; as a rule, active = well fitted curve in the direction sought with a large enough effect; inconclusive = small, poorly fitted or top-dose-only effect, or another doubt; inactive = no such curve, though single readings can be large; an effect the other way counts as inactive or inconclusive.
How the values were obtained:
[1] = qHTS Assay for Lipid Storage Modulators (AID 1519; calls by dose curve); conditions: Drosophila S3 cells, BODIPY lipid droplet/cell ratio, laser cytometry, cells loaded with oleic acid
Summary of the method: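 Cells seeded at 5,000 per well were treated with compounds over a concentration series and loaded with oleic acid (400 uM, as added). Lipid droplet fluorescence (488 nm excitation, 500-530 nm channel) was read by laser-scanning cytometry and normalized to 20 uM Triacsin C.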

[2] = target: DNA repair nuclease/redox regulator APEX1 (Homo sapiens) (UniProt P27695); assay: qHTS Validation Assay for Inhibitors of the Human Apurinic/apyrimidinic Endonuclease 1 (APE1) (AID 1705;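 note: TAMRA fluorescence gain over two minutes as APE1 cuts a quenched THF abasic duplex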); conditions: purified APE1 endonuclease activity, fluorescence, titration; series mostly up to 57.1 µM
Summary of the method: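 Fluorogenic double-stranded THF abasic-site substrate (5'-TAMRA/3'-BHQ-2), 50 nM final. Enzyme preincubated with compound 15 min at room temperature, then substrate added. Kinetic fluorescence (ex 525/em 598 nm) read three times at 60 s intervals; activity taken as third-minus-first read difference.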

[3] = Counterscreen for APE1 Inhibitors: Fluorescent Dye Displacement Validation Assay (AID 1707); conditions: fluorescent dye displacement from DNA; series mostly up to 57.1 µM
Summary of the method: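 Counterscreen flags promiscuous DNA binders: compounds displacing ThO from duplex DNA (abasic THF site, 50 nM) reduce 540 nm emission (480 nm excitation). ThO 250 nM final; Tris-HCl pH 7.5 with NaCl, MgCl2 and Tween-20.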

[4] = target: Endonuclease 4 (Escherichia coli (strain K12)) (UniProt P0A6C1); assay: Counterscreen for APE1 Inhibitors: qHTS Validation Assay for Inhibitors of Endonuclease IV (AID 1708); conditions: E. coli endonuclease IV, DNA cleavage fluorescence; series mostly up to 57.1 µM
Summary of the method: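 The reaction buffer contained 50 mM Tris-HCl pH 7.5, 50 mM NaCl, 2 mM MgCl2, 1 mM DTT and 0.01% Tween-20. Incision of a 50 nM fluorophore/quencher THF substrate by 2 nM enzyme was measured kinetically.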

[5] = qHTS for differential inhibitors of proliferation of Plasmodium falciparum line 7G8 (AID 1815); conditions: Plasmodium falciparum 7G8 proliferation inhibition; series mostly up to 28.7 µM;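 note: parasite growth measured after three days of incubation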; note: potency is the fitted concentration of half-maximal effect
[6] = qHTS for differential inhibitors of proliferation of Plasmodium falciparum line GB4 (AID 1816); conditions: Potency: Plasmodium falciparum GB4 proliferation inhibition; series mostly up to 28.7 µM;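 note: parasite growth measured after 72 h incubation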; note: potency is the fitted concentration of half-maximal effect
[7] = qHTS for differential inhibitors of proliferation of Plasmodium falciparum line 3D7 (AID 1876); note: potency is the fitted concentration of half-maximal effect; conditions: P. falciparum 3D7 proliferation inhibition; series mostly up to 28.7 µM
[8] = qHTS for differential inhibitors of proliferation of Plasmodium falciparum line D10 (AID 1877); conditions: series mostly up to 28.7 µM;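 note: parasites grown with compound for 72 h before DNA staining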; note: potency is the fitted concentration of half-maximal effect
[9] = qHTS for differential inhibitors of proliferation of Plasmodium falciparum line Dd2 (AID 1882); conditions: Potency: Plasmodium falciparum Dd2 proliferation inhibition; series mostly up to 28.7 µM; note: nearly all actives have a fitted effect of over 65% in size; note: potency is the fitted concentration of half-maximal effect;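 for activity change, negative = inhibition: compound exposure of 72 h on infected erythrocytes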
Summary of the method: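 RBC culture, 0.3% parasitemia / 2.5% Hct final; cpd added by pin tool in DMSO; 72 h, 37 C, 5% CO2; lysis buffer + SYBR Green I, o/n RT dark; FI 485/535; norm. to artemisinin 0.29 uM and DMSO.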

[10] = qHTS for differential inhibitors of proliferation of Plasmodium falciparum line W2 (AID 1883); conditions: Potency: Plasmodium falciparum W2 proliferation inhibition; series mostly up to 28.7 µM;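 note: parasites grown with compound for 72 h before lysis and staining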; note: potency is the fitted concentration of half-maximal effect
[11] = measured here: cell count channel max response
[12] = measured here: lipid channel max response

Chain of DNA repair nuclease/redox regulator APEX1 (Homo sapiens) (P27695 whole entry, looked up): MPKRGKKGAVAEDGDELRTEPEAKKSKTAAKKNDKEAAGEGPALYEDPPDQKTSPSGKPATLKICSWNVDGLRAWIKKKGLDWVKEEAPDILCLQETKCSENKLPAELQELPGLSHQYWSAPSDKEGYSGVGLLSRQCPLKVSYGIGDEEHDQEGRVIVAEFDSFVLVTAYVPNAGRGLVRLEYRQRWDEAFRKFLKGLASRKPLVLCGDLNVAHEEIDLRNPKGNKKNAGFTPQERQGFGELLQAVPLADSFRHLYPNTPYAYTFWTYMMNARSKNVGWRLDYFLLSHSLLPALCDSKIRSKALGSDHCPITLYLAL

| Compound | activity change, negative = inhibition ([1]; at 25.7 µM (top of the series)) | activity change, negative = inhibition ([1]; at 57.5 µM (top of the series)) | max response [1, 11] | max response [1, 12] | Potency [2] | outcome [3] | Potency [4] | Potency [5] | Potency [6] | Potency [7] | Potency [8] | Potency [9] | Potency [10] |
| --- | --- | --- | --- | --- | --- | --- | --- | --- | --- | --- | --- | --- | --- |
| CC1=NS(=O)(=O)c2cc(Cl)ccc2N1 | 4.02% (inactive) | 14.6% (inactive) | 8.52% and 9.84% | 14.7% and 27.6% | inactive | inactive | inactive | inactive | inactive | inactive | inactive | inactive | inactive |
| CN(C)CCN(Cc1cccs1)c1ccccn1 | 0.542% (inactive) | 3.3% (inactive) | 2.28% and 15.7% | 3.57% and 22% | inactive |  | inactive |  | 5.62 µM (active) | inactive | inactive | 7.08 µM (active) | 3.16 µM (active) |
| CN(C)CCCN1c2ccccc2Sc2ccc(C(F)(F)F)cc21 | -1.52% (inactive) | 3.48% (inactive) | -5.7% and 9.08% | -9.54% and 14.3% | inactive |  |  | 8.91 µM (active) | 11.2 µM (active) |  | 11.2 µM (active) | 11.2 µM (active) | 7.08 µM (active) |
| CN(C)CCCN1c2ccccc2Sc2ccccc21 | 0.5% (inactive) | 7.75% (inactive) and 0.211% (inactive) | -16.2% and -4.1% and -25% | -14.8% and 2.83% and -21.3% | inactive |  |  | 11.2 µM (active) | 10 µM (active) |  |  |  | 0.794 µM (active) |
| Cc1ccc(Cl)c(Nc2ccccc2C(=O)O)c1Cl | -1.03% (inactive) | 12.3% (inactive) and -1.87% (inactive) | -11.2% and 0.124% and -35.9% | -11.6% and 13.1% and -37% | inactive | inactive | inactive | inactive | inactive | inactive | inactive | inactive | inactive |
| COC(=O)C1=C(C)NC(C)=C(C(=O)OCCN(C)Cc2ccccc2)C1c1cccc([N+](=O)[O-])c1 (stereo not drawn) |  | 2.25% (inactive) | -9.5% | -7.38% | inactive |  |  |  |  |  |  |  |  |
| c1cnc(N2CCN(Cc3ccc4c(c3)OCO4)CC2)nc1 | 3.16% (inactive) | 2.74% (inactive) | -1.42% and -12.3% | 3.03% and -8.1% | inactive | inactive | inactive | inactive |  | inactive | inactive | inactive |  |
| NC(N)=NC(=O)Cc1c(Cl)cccc1Cl | -2.29% (inactive) | 1.08% (inactive) | -10.4% and 9.91% | -13.2% and 12.7% | inactive |  | inactive | 3.98 µM (active) | 3.98 µM (active) | 2.82 µM (active) |  | inactive | 3.16 µM (active) |
| CC[N+](C)(C)c1cccc(O)c1 | 1% (inactive) | 8.9% (inactive) and 0.601% (inactive) | 22.3% and 9.17% and -28.2% | 23.6% and 20.6% and -27.6% | inactive | inactive | inactive | inactive | inactive |  |  | inactive | inactive |
| CC(=O)Nc1nnc(S(N)(=O)=O)s1 | -1.69% (inactive) | -0.868% (inactive) | 6.43% and 19.5% | 5.21% and 17% | inactive |  |  | inactive | inactive | inactive | inactive | inactive | inactive |
| CCO/C([O-])=N/c1c[n+](N2CCOCC2)no1 | -2.6% (inactive) | 9.19% (inactive) and 0.351% (inactive) | -1.78% and -5.37% and -2.1% | -4.32% and 6.3% and -2.43% | inactive |  |  | inactive | inactive | inactive | inactive | inactive | inactive |
| CCn1cc(C(=O)O)c(=O)c2cc3c(cc21)OCO3 | -1.05% (inactive) | 2.77% (inactive) | 12% and 70.6% | 10.4% and 75.7% |  | inactive | inactive |  |  |  | inactive | inactive |  |
| O=C(O)CN(CCN(CC(=O)O)CC(=O)O)CCN(CC(=O)O)CC(=O)O | -4.98% (inactive) | 0.152% (inactive) | -17.8% and 39.9% | -19.2% and 38.7% | inactive |  |  |  |  | inactive | inactive | inactive | inactive |
| C#CCN(C)CCCOc1ccc(Cl)cc1Cl | -0.841% (inactive) |  | -6.58% | -5.76% | inactive | inactive |  |  |  | inactive | inactive | inactive | 11.2 µM (active) |
| NC(N)=N/N=C/c1c(Cl)cccc1Cl |  |  |  |  | inactive | inactive |  |  |  |  |  |  |  |
| CC(C)NCC(O)c1cc(O)cc(O)c1 (stereo not drawn) |  | 10.7% (inactive) and 0.0278% (inactive) | 8.74% and -21.1% | 23% and -23.1% |  | inactive |  | inactive | inactive | inactive | inactive | inactive | inactive |
| CCN(Cc1ccncc1)C(=O)C(CO)c1ccccc1 (stereo not drawn) |  |  |  |  | inactive | inactive |  | inactive | inactive | inactive | inactive | inactive | inactive |
| CCNC(=O)N1CCN(CCCC(c2ccc(F)cc2)c2ccc(F)cc2)CC1 |  | -0.161% (inactive) | -45.7% | -48.7% | inactive |  |  | 1.58 µM (active) | 1.12 µM (active) | 0.891 µM (active) | 2.51 µM (active) | 3.16 µM (active) | 0.282 µM (active) |
| C[C@]12C=CC(=O)C=C1CC[C@H]1[C@@H]3C[C@@H](O)[C@](O)(C(=O)CO)[C@@]3(C)C[C@H](O)[C@@]12F |  |  |  |  | inactive | inactive |  | inactive | inactive | inactive | inactive | inactive | inactive |

Reference: PubChem BioAssay (NCATS)
